Molecules are shown by their SMILES. Where a name gives a salt, the structure may show the parent alone.

The experiment relates to Danio rerio larvae (5 dpf). The experiment in a line: combined upward orientation toward moving lines (periods 7-14) minus DMSO control (percentage points); higher = more orientation with moving lines than DMSO larvae. Conditions: 10 µM; exposure time: 3 h pre-incubation + 3 h imaging. The method, then:
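Wild-type 5 dpf zebrafish larvae (n=48 per drug, 96-well plates, 28.5 °C) were exposed to Tocris FDA-approved library compounds at 10 µM (0.1% DMSO) for 3 h before and 3 h during imaging. Images were taken every 6 s during visual (moving coloured lines) and acoustic stimuli, and larvae were tracked with the DeepLabCut-based Z-LaP Tracker. Each behavioural measure is the treated-group mean minus the DMSO vehicle control mean (n=844), in percentage points. This mapping covers compounds with 4-character plate codes.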
`COc1ccc(-c2ccc3cc(C(=O)O)ccc3c2)cc1C12CC3CC(CC(C3)C1)C2` [Adapalene]: the “combined upward orientation toward moving lines” value is -8.09. Regarding `Cc1ccc(N(CC2=NCCN2)c2cccc(O)c2)cc1` [Phentolamine Mesylate], the “combined upward orientation toward moving lines” value came out at 4.89. For the compound `CC1CNc2c(cccc2S(=O)(=O)N[C@@H](CCCNC(=N)N)C(=O)N2CC[C@@H](C)C[C@@H]2C(=O)O)C1` (stereo not given in full) [Argatroban], the “combined upward orientation toward moving lines” value worked out at 0.479. The value for `CCOC(=O)c1ncn2c1CN(C)C(=O)c1cc(F)ccc1-2` [Flumazenil] was 2.99; that for `CCCCNc1cc(C(=O)O)cc(S(N)(=O)=O)c1Oc1ccccc1` [Bumetanide] was -3.42. On to `CC(=O)S[C@@H]1CC2=CC(=O)CC[C@]2(C)[C@H]2CC[C@@]3(C)[C@@H](CC[C@@]34CCC(=O)O4)[C@H]12` [Spironolactone], for which the “combined upward orientation toward moving lines” value is -2.59.

In the case of `O=C(Nc1c(Cl)cncc1Cl)c1ccc(OC(F)F)c(OCC2CC2)c1` [Roflumilast], the “combined upward orientation toward moving lines” value is -2.52. With `CC1(C)O[C@@H]2[C@@H](CO[C@@]3(COS(N)(=O)=O)OC(C)(C)O[C@@H]23)O1` [Topiramate], the “combined upward orientation toward moving lines” value was -4.17. As for `O=C(O[C@@H]1C[C@@H]2C[C@H]3C[C@H](C1)N2CC3=O)c1c[nH]c2ccccc12` [Dolasetron mesylate], the “combined upward orientation toward moving lines” value is -0.866.

As to `CC(=O)Oc1ccccc1C(=O)O` [Aspirin], the “combined upward orientation toward moving lines” value was -3.93.

On to `CC/C(=C(\c1ccccc1)c1ccc(OCCN(C)C)cc1)c1ccccc1` [Tamoxifen citrate], for which the “combined upward orientation toward moving lines” value is -3.88. The value for `CCOC(=O)C1=C(COCCN)NC(C)=C(C(=O)OC)C1c1ccccc1Cl` (stereo not given) [Amlodipine besylate] was 0.386; that for `N[C@@H]1[C@H]2CN(c3nc4c(cc3F)c(=O)c(C(=O)O)cn4-c3ccc(F)cc3F)C[C@@H]12` [Trovafloxacin mesylate] was -3.7. The same measure for `Cc1ccc(O)c([C@H](CCN(C(C)C)C(C)C)c2ccccc2)c1` [Tolterodine L-tartrate]: 0.814; for `CN1CCN2c3ncccc3Cc3ccccc3C2C1` (stereo not given) [Mirtazapine]: -11.4.

For the compound `O=C(O)c1cc(/N=N/c2ccc(S(=O)(=O)Nc3ccccn3)cc2)ccc1O` [Sulfasalazine], the “combined upward orientation toward moving lines” value is -3.42.

Turning to `C[C@]12CCC(=O)C=C1CC[C@@H]1[C@@H]2[C@@H](O)C[C@@]2(C)[C@H]1CC[C@]2(O)C(=O)CO` [Hydrocortisone], the “combined upward orientation toward moving lines” value is 0.758. The same measure for `CCCCC1=NC2(CCCC2)C(=O)N1Cc1ccc(-c2ccccc2-c2nnn[nH]2)cc1` [Irbesartan]: -8.87; for `C[C@]12CC[C@@H]3c4ccc(O)cc4C[C@@H](CCCCCCCCC[S+]([O-])CCCC(F)(F)C(F)(F)F)[C@H]3[C@@H]1CC[C@@H]2O` (stereo not given in full): 0.781. The same measure for `CCCCCOC(=O)Nc1nc(=O)n([C@@H]2O[C@H](C)[C@@H](O)[C@H]2O)cc1F` [Capecitabine]: -0.314; for `CCCCCCCCc1ccc(CCC(N)(CO)CO)cc1`: -8.46. The value for `OCCOCCN1CCN(C2=Nc3ccccc3Sc3ccccc32)CC1` [Quetiapine hemifumarate] was -3.4; that for `C[C@H]1C[C@@H]2[C@H]([C@@H](O)C[C@@]3(C)[C@H]2CC[C@]3(O)C(=O)CO)[C@@]2(C)C=CC(=O)C=C12` [Methylprednisolone] was -7.43; that for `CCCCc1nc(Cl)c(CO)n1Cc1ccc(-c2ccccc2-c2nnn[nH]2)cc1` [Losartan potassium] was -9.02. Regarding `CN1CCN(CCCN2c3ccccc3Sc3ccc(Cl)cc32)CC1` [Prochlorperazine dimaleate], the “combined upward orientation toward moving lines” value came to 0.242.

In the case of `Cc1nc(Nc2ncc(C(=O)Nc3c(C)cccc3Cl)s2)cc(N2CCN(CCO)CC2)n1` [Dasatinib], the “combined upward orientation toward moving lines” value is -11.

Take `CC[C@H](C)C(=O)O[C@H]1C[C@@H](C)C=C2C=C[C@H](C)[C@H](CC[C@@H]3C[C@@H](O)CC(=O)O3)[C@H]21` [Lovastatin]: the “combined upward orientation toward moving lines” value is -3.5. The value for `CCOC(=O)[C@H](CCc1ccccc1)N[C@H]1CCc2ccccc2N(CC(=O)O)C1=O` [Benazepril hydrochloride] was -4.13; that for `CCc1c2c(nc3ccc(OC(=O)N4CCC(N5CCCCC5)CC4)cc13)-c1cc3c(c(=O)n1C2)COC(=O)[C@]3(O)CC` was -3.82. The value for `Nc1nc2c(ncn2COCCO)c(=O)[nH]1` [Acyclovir] was 0.15; that for `CCOc1nc2cccc(C(=O)O)c2n1Cc1ccc(-c2ccccc2-c2nnn[nH]2)cc1` [Candesartan] was 2.56. The same measure for `CCOc1ccccc1OCCN[C@H](C)Cc1ccc(OC)c(S(N)(=O)=O)c1` [Tamsulosin hydrochloride]: -16.3. For `Nc1cc(N2CCCCC2)nc(N)[n+]1[O-]` [Minoxidil], the “combined upward orientation toward moving lines” value is -2.16.

Regarding `NC(=O)N1c2ccccc2C=Cc2ccccc21` [Carbamazepine], the “combined upward orientation toward moving lines” value is -1.82. The value for `CC(C)n1c(/C=C/C(O)CC(O)CC(=O)O)c(-c2ccc(F)cc2)c2ccccc21` (stereo not given) [Fluvastatin sodium] was 1.58. The same measure for `CCCCC(=O)N(Cc1ccc(-c2ccccc2-c2nnn[nH]2)cc1)[C@H](C(=O)O)C(C)C` [Valsartan]: 2.9. The same measure for `CN(CCOc1ccc(NS(C)(=O)=O)cc1)CCc1ccc(NS(C)(=O)=O)cc1` [Dofetilide]: -4.9; for `Cc1cccc(C)c1OCC(C)N` (stereo not given) [Mexiletine hydrochloride]: -1.93; for `CN1CC2c3ccccc3Oc3ccc(Cl)cc3C2C1` (stereo not given) [Asenapine maleate]: -7.05.

With `Nc1nc(NC2CC2)c2ncn([C@H]3C=C[C@@H](CO)C3)c2n1` [Abacavir hemisulfate], the “combined upward orientation toward moving lines” value was -1.52.
